Screen size: about 200,000 compounds; about 5,100 (2.5%) were called active. The sample holds actives, similar compounds and a random draw of the others, so the mix is not that of the screen. Unmarked numbers belong to inactive results.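 Rule for the calls: active = activation above the screen-wide mean activation plus 3 SD (cut at about 130% in these data); inactive = the rest.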

This experiment is described as follows: STAT1 signaling activators, primary screen, cell-based, HTS, luciferase reporter (AID 932).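 Note: raw ratio to IFN-gamma control signal so 100% means no change and 0% no light.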 To be noted: NIH 3T3 STAT1-luciferase reporter, IFN-gamma, luminescence; at 5.5 µM; stronger effect = higher value; 100% = IFN-gamma alone, no compound. Background: In a reporter assay the amount or activity of a reporter protein is the signal.
As to `CCOC(=O)c1cc(NC(=O)c2cccnc2)cc(C(=O)OCC)c1`, the activation (% of control) is 96.5%.
With `CC(=O)Nc1ccc(/C=N/NC(=O)c2cccs2)cc1` the figure was 136% (active).
The result for `Cc1c(C(=O)Nc2cccc(-c3nnc4n3CCCCC4)c2)oc2ccccc12` reads 104%; that for `O=C(CSc1nnnn1-c1ccc(O)cc1)N1N=C(c2ccc3ccccc3c2)CC1c1ccccc1` (centres undefined), 110%.
The result for `O=C(CN1C(=O)c2cccc3cccc(c23)C1=O)N1CCCCC1` reads 89.3%; that for `NC(=S)N/N=C/c1ccc([N+](=O)[O-])cc1`, 121%; that for `Cc1cccc(CSc2ccc(-c3cccs3)nn2)c1`, 130% (active).
Turning to `O=C(Nc1cccc(O)c1)c1ccc(C(=O)c2ccccc2)o1`, the activation (% of control) was 113%.
Turning to `Cc1cc(O)ccc1-c1cnc2ccccc2n1`, the activation (% of control) is 108%.
With `CCOC(=O)c1ccc(-c2ccc(C(=O)Nc3cccnc3)o2)cc1`, the activation (% of control) was 132% (active).
As to `O=C(CCN1CCCCC1)N=Nc1c(O)[nH]c2ccccc12`, the activation (% of control) is 93.5%.
Regarding `Cc1c(Cl)cccc1NC(=S)N(Cc1ccccc1)Cc1cccnc1`, the activation (% of control) is 94.9%.
With `CCOC(=O)C1(Cc2ccc(Cl)cc2)CCN(C(=O)C2=NNC(=O)CC2)CC1` the figure was 96.4%; with `COc1ccc(C(=O)C2CCCN(C(=O)c3cc4nc(C)cc(C)n4n3)C2)cc1F` (centres undefined), 95.3%.
Consider `CCc1nc(C)cn1S(=O)(=O)c1cc([N+](=O)[O-])ccc1Cl`, for which the activation (% of control) is 87.5%.
The result for `Nc1ccc(-c2nnc(-c3ccc(-c4ccccc4)cc3)o2)cc1` reads 139% (active); that for `CC(=O)Nc1ccc(S(=O)(=O)NC2(C(F)(F)F)C(=O)Nc3c2c(=O)[nH]c(=O)n3Cc2ccccc2)cc1` (centres undefined), 108%.
For the compound `CCc1cc2c(=O)c(-c3nc4ccccc4n3C)c(CCCC(=O)O)oc2cc1OC(=O)C(C)(C)C`, the activation (% of control) is 90.5%.
`Cc1cc(C(=O)NNC(=S)Nc2ccccc2C)cs1`: the activation (% of control) was 130% (active).
As to `Cc1ccc(C(=O)CSc2nc3ccccc3c(=O)n2N)o1`, the activation (% of control) is 140% (active).
On to `COc1ccc(-c2csc(NC(=O)CCCc3cccs3)n2)cc1`, for which the activation (% of control) is 91.3%.
As to `C(=N\Nc1ccc2ccccc2n1)/c1ccc2c(c1)OCO2`, the activation (% of control) is 35.8%.
With `COc1cc(NC(=O)c2ccc3c(c2)OCO3)ccc1NC(=O)c1cccs1` the figure was 101%.
The result for `CCCCOC(=O)c1[nH]c(C)c(C(=O)OC)c1C` reads 134% (active); that for `COc1cccc(-n2c(=O)c3c(C)c(C(=O)N(C)C)sc3n(CC(=O)NCCc3ccc(OC)c(OC)c3)c2=O)c1`, 97.9%; that for `CC(=O)Nc1ccc(S(=O)(=O)Nc2nc(-c3ccc(C(C)(C)C)cc3)cs2)cc1`, 99%.
With `Cc1ccc(NC(=O)c2oc3ccccc3c2C)c([N+](=O)[O-])c1` the figure was 100%.
In the case of `Cc1ccc(C(=O)NC(=S)Nc2ccccc2C)cc1`, the activation (% of control) is 130% (active).
Take `N/C(=N\OC(=O)c1ccc([N+](=O)[O-])cc1)c1ccccn1`: the activation (% of control) was 81.4%.
The result for `Cc1c(Cl)cnc(NC(=O)COC(=O)c2ccc(S(=O)(=O)NCc3ccco3)cc2)c1Cl` reads 101%.
With `Cc1ccc(C)c2[nH]c(=O)c(CCNC(=O)c3cccs3)cc12`, the activation (% of control) is 102%.
`Cc1ccc([N+](=O)[O-])c(OCCCNCC(C)O)c1` (centres undefined): the activation (% of control) is 101%.
The result for `CCOc1ccc2c(c1)C(c1ccc(C)cc1)=NNC(c1ccc(C)cc1)=N2` reads 131% (active); that for `O=C(CCSc1ccccc1)N1CCN(c2ccccc2F)CC1`, 135% (active); that for `O=C(Nc1cccc(-c2nnc(-c3ccccc3)o2)c1)C1CCCO1` (centres undefined), 120%.
With `Cc1cccc(C)c1N1CCN(S(=O)(=O)N2CCCCC2)CC1` the figure was 96.7%; with `Cc1ccccc1OCCC(=O)OCC(=O)NC(C)c1ccccc1` (centres undefined), 99.7%.
For the compound `COc1ccc(CCn2ccc(O)c(Cc3ccc(Cl)cc3Cl)c2=O)cc1OC`, the activation (% of control) was 92.6%.
With `CS(=O)(=O)n1nc(-c2ccccc2)nc1NCc1ccco1` the figure was 102%; with `Nc1ncc(-c2cc3ccccc3oc2=O)s1`, 166% (active); with `O=c1c2c(nc3n1CCCCC3)sc1c(O)cccc12`, 104%.
Turning to `O=C(CSc1ccc(-c2cccs2)nn1)Nc1ccccc1F`, the activation (% of control) was 104%.
As to `COC(=O)c1nc2ccccc2s1`, the activation (% of control) is 103%.
Regarding `C/C(=N/NC(=O)c1ccc(Br)o1)c1ccc(C)o1`, the activation (% of control) was 112%.
The result for `COc1ccc(-c2ccc(CCC(=O)O)n2-c2ccc(O)cc2)cc1` reads 101%.
With `O=C(COC(=O)CC1CC2CCC1C2)NC(=O)NC1CCCC1` (centres undefined) the figure was 101%.
Regarding `Cc1cccc(NC(=S)NC(=O)c2ccc(Br)o2)c1`, the activation (% of control) is 125%.
As for `O=C(c1cccc2ccccc12)N1CCN(c2ccccc2F)CC1`, the activation (% of control) is 101%.
As for `CC[N+]1(CC)CC2=Cc3ccccc3CC2C1` (centres undefined), the activation (% of control) was 106%.
Regarding `Cc1nnc(SCC(=O)N2CCc3ccccc32)n1-c1ccccc1`, the activation (% of control) is 100%.
With `COc1ccc(-c2nn(-c3ccccc3)cc2/C=C\C(=O)Nc2ccc(C(=O)O)cc2)cc1` the figure was 103%.
On to `O=C(CN(CC1CCCO1)C(=O)CNS(=O)(=O)c1ccc(F)cc1)NCc1ccco1` (centres undefined), for which the activation (% of control) is 109%.
In the case of `COc1ccc(/C=N/Nc2nc3ccccc3o2)cc1OC`, the activation (% of control) is 153% (active).
On to `CC(Nc1nc(N2CCN(CCO)CC2)nc2ccccc12)c1ccccc1` (centres undefined), for which the activation (% of control) was 106%.
As for `CS(=O)(=O)n1nc(-c2ccco2)nc1N`, the activation (% of control) was 105%.
In the case of `O=C(C1=C[C@H](c2coc3ccccc3c2=O)C[C@H](OCc2ccc(CO)cc2)O1)N1CCOCC1`, the activation (% of control) was 102%.
Consider `Cc1ccccc1Nc1nc(N)nc(CSc2nnc3ccccn23)n1`, for which the activation (% of control) was 120%.
`Cc1cc(C(=O)CC#N)c(C)n1-c1c(C)n(C)n(-c2ccccc2)c1=O`: the activation (% of control) is 102%.
Turning to `OCCCN1c2ccccc2Nc2nnc(-c3ccccc3)cc21`, the activation (% of control) is 156% (active).
For the compound `CCn1c(C(C)C)n[nH]c1=S`, the activation (% of control) was 103%.
On to `O=C(CN1CCSCC1)N/N=C/c1ccc(Cl)cc1`, for which the activation (% of control) is 107%.
For `CN1CCN(S(=O)(=O)c2ccc(NC(=O)c3ccco3)cc2)CC1`, the activation (% of control) is 98.8%.
In the case of `O=C(Nc1ccn(Cc2ccccc2)n1)c1cccc(F)c1`, the activation (% of control) was 131% (active).
In the case of `Cc1ccccc1Nc1nc(N)nc(CSc2ccccc2)n1`, the activation (% of control) was 183% (active).
`CSc1ccc(C#N)cc1NC(=O)c1cccc(Cl)c1`: the activation (% of control) was 106%.
Turning to `Cc1ccc(-n2cc3ccc([N+](=O)[O-])cc3n2)cc1`, the activation (% of control) was 123%.
Consider `Cc1cccc(-n2ncc3c(N4CCc5ccccc54)ncnc32)c1`, for which the activation (% of control) is 113%.
`Cc1ccc(NC(=O)Nc2cccc(C(F)(F)F)c2)nc1`: the activation (% of control) was 129% (active).
For the compound `Cc1ccc(NC(=S)N(CCN(C)C)Cc2cccs2)cc1C`, the activation (% of control) is 97.2%.
`Cc1cc(=O)oc(C)c1C(=O)N1CCCCC1`: the activation (% of control) was 104%.
In the case of `Cc1ccc(Cc2nc(-c3cccc(C)c3)no2)cc1`, the activation (% of control) was 115%.
With `Cc1ccc(Oc2cnn(-c3ccccc3)c(=O)c2Br)cc1`, the activation (% of control) was 108%.
Take `Cc1cc(C)nc(NS(=O)(=O)c2ccc(N/C=C\C(=O)c3cccs3)cc2)n1`: the activation (% of control) was 135% (active).
As for `Cc1nn2c3cc(N4CCOCC4)ccc3nc2c2ccccc12`, the activation (% of control) was 134% (active).
Consider `COc1ccc(CCNc2nc(-c3cccc(NC(C)=O)c3)cs2)cc1OC`, for which the activation (% of control) was 88.5%.
In the case of `COc1cc(/C=C2/C(=O)ON=C2C)ccc1OCc1cccc(F)c1`, the activation (% of control) was 128%.
The result for `COc1cc(SC)ccc1C(=O)NCCOc1ccccc1Cl` reads 141% (active); that for `Cc1ccc(-n2nc(C)c(/C=N/NC(=O)c3cccs3)c2Cl)cc1`, 106%; that for `Cc1cc(C)n2nc(C(=O)N3CCN(Cc4ccc5c(c4)OCO5)CC3)nc2n1`, 108%.
With `CN(C)C(=O)CSc1n[nH]c(-c2ccco2)n1`, the activation (% of control) is 101%.
For `C/C(=N\Nc1nc(Nc2ccccc2)nc(N2CCOCC2)n1)c1cccs1`, the activation (% of control) is 92.8%.
For `C#CCOCCOCCOCCNc1nc(N2CCN(C(=O)C(Cc3ccc(O)cc3)n3cc(C(N)CC(C)C)nn3)CC2)nc(N2CCN(C(=O)C(Cc3ccc(O)cc3)n3cc(C(N)C(C)CC)nn3)CC2)n1` (centres undefined), the activation (% of control) is 109%.
Turning to `Clc1ccc(Nc2nc(-c3cccs3)cs2)nc1`, the activation (% of control) is 196% (active).
As for `O=C(Nc1ccc2nccnc2c1)c1ccco1`, the activation (% of control) was 127%.
For the compound `COc1ccc(-c2csc(-c3cccs3)n2)cc1OC`, the activation (% of control) was 182% (active).
As to `O=C(Nc1cccc(C(F)(F)F)c1)c1cnccn1`, the activation (% of control) was 110%.
`O=C(/C=C/c1ccco1)Nc1ccc(Oc2ccccc2)cc1`: the activation (% of control) was 134% (active).
Consider `COc1ccccc1CNC(=O)c1ccc(SC)cc1OC`, for which the activation (% of control) was 109%.
`O=C(Cc1cccs1)Nc1nnc(C2CC2)s1`: the activation (% of control) is 90.1%.
The result for `CC(=O)Cn1ncc(N2CCOCC2)c(Br)c1=O` reads 104%.
As to `CC(C)C(=O)Nc1cccc(NC(=O)c2ccc([N+](=O)[O-])cc2Cl)c1`, the activation (% of control) was 112%.
With `CN(C)/C=C(/C(=O)c1ccc(F)cc1)S(=O)(=O)c1ccc(F)cc1`, the activation (% of control) was 106%.
With `CCOCCCNC(=O)C(NC(=O)Cc1c[nH]c2ccccc12)c1ccc(OC)cc1` (centres undefined), the activation (% of control) was 87.9%.
For `CCOC(=O)C1=C(CC)OC(N)=C(C#N)C1c1ccc(F)cc1F` (centres undefined), the activation (% of control) was 76.9%.
For the compound `Cc1cc(NC(=O)CSc2nccn2-c2ccc([N+](=O)[O-])cc2)no1`, the activation (% of control) was 95.1%.
As to `CCNC(=O)c1ccc(OCC(=O)Nc2ccc(F)cc2)c(OC)c1`, the activation (% of control) is 105%.
Consider `Cc1cccc2c1N(CCOc1ccccc1)C(=O)C2=O`, for which the activation (% of control) is 99%.
`Cc1cccc(C(=O)N2CCCN(C(=O)c3cccc(C)c3)CC2)c1`: the activation (% of control) is 103%.
As for `O=C(c1ccc(F)cc1)N1CCCC(c2nc(-c3cccs3)no2)C1` (centres undefined), the activation (% of control) is 96.9%.
Take `Cc1nn(-c2ccccc2)c(NC(=O)c2cccs2)c(-c2ccc(Cl)cc2)c1=O`: the activation (% of control) was 107%.
With `O=C(Nc1ccccc1)c1ccccc1NC(=O)C(F)(F)F` the figure was 93.5%.
In the case of `COc1ccccc1-n1c(=S)[nH]c2c(sc(=S)n2-c2ccc(C)cc2C)c1=O`, the activation (% of control) was 97.7%.
Take `CCn1c(CSc2nc(C)cc(C)n2)nnc1SCC(N)=O`: the activation (% of control) was 103%.
With `Cc1ccc(COc2ccc(C(=O)NN)cc2)cc1`, the activation (% of control) was 116%.

The values above are taken from PubChem BioAssay AID932 (The Scripps Research Institute Molecular Screening Center, 2007).
